The source of these data is PubChem BioAssay (EPA / NIEHS).

A word on the AC50: it is the concentration giving half of the maximal activity seen.

The structures appear in SMILES notation. Active and inactive are the calls of the source. Rule for the calls: active = hit-call score of the fitted dose curve at least 0.9, where 1 is the maximum; inactive = score below 0.9.

The nature of this test: APR_HepG2_MitoMembPot_1hr: Apredica 1-hour HepG2 Assay for Mitochondrial Membrane Potential (AID 2282675). The note with it: imaging, actives raise or lower the signal. Here is the method: APR_HepG2_1hr is a cell-based, multiplexed-readout assay that uses HepG2, a human liver cell line, with measurements taken at 1 hour after chemical dosing in a 384-well plate.APR_HepG2_MitoMembPot_1hr is one of 10 assay component(s) measured or calculated from the APR_HepG2_1hr assay. It is designed to make measurements of dye binding, a form of membrane potential reporter, as detected with fluorescence intensity signals by HCS Fluorescent Imaging technology.Data from the assay component APR_HepG2_MitoMembPot_1hr was analyzed into 1 assay endpoint. This assay endpoint, APR_HepG2_MitoMembPot_1hr, was analyzed with bidirectional fitting relative to DMSO as the negative control and baseline of activity. Using a type of membrane potential reporter, gain or loss-of-signal activity can be used to understand changes in the signaling. Furthermore, this assay endpoint can be referred to as a primary readout, because this assay has produced multiple assay endpoints where this one serves a signaling function. To generalize the intended target to other relatable targets, this assay endpoint is annotated to the cell morphology intended target family, where the subfamily is organelle conformation.
Cells were treated with dimethyl sulfoxide (DMSO) as a solvent control at a final concentration of 0.5% v/v or with compounds in DMSO with a resulting final DMSO concentration of 0.5% v/v. Compound treatment was done at concentrations of 0.39, 0.78, 1.56, 3.12, 6.24, 12.5, 25, 50, 100, and 200 uM in duplicate on each plate. Cells were treated with compounds for 1, 24, or 72 hr. Carbonyl […] m-chloro-phenylhydrazone (CCCP) and taxol were used as positive controls for mitochondrial function and cytoskeletal stability, respectively; DMSO served as the negative control for this experiment. Cells were fixed by the direct addition of 50 uL formaldehyde in Hank's Balanced Salt Solution (HBSS) to a final concentration of 3.7%. After incubation in the fixation medium for 30 min at room temperature (293-298 K), cells were rinsed twice with HBSS and treated with cell permeabilization buffer (16 uL of 0.5% Triton X-100) for 10 min at room temperature (293-298 K) before labeling. For mitochondrial membrane potential and mitochondrial measurements, pre-fixed cells were incubated with 50 uL of MitoTracker Red CMXRos (Invitrogen) at a concentration of 250 nM for 30 min before fixation. In the remaining cases, post-fixed cells were labeled by incubation with a multiplexed mixture of primary antibodies in HBSS for 60 min at room temperature (293-298 K) to detect immunoreactivity of c-Jun (1:500), phospho-histone H3 (1:100), phospho-histone H2A.x (1:200), p53 (1:400), alpha-tubulin (1:200) and Hoechst 33342 (2 ug/mL). Cells were labeled for multiplexed imaging on two separate plates: a) Hoechst 33342, MitoTracker Red, phospho-histone H3, and alpha-tubulin, and b) Hoechst 33342, phospho-histone H2A.x, and c-Jun. A final rinse with HBSS (50 uL) was performed before analysis. The primary and secondary antibodies for the proteins were phospho-histone H3 (rabbit anti-phospho-histone H3 and FITC-donkey anti-rabbit IgG), phospho-histone H2A.x (mouse anti-phospho-histone H2A.x and FITC-donkey anti-mouse IgG), c-Jun (rabbit anti-phospho-c-Jun and Cy3-donkey anti-rabbit IgG), p53 (sheep anti-p53 and Cy5-donkey anti-sheep IgG), alpha-tubulin (mouse anti-alpha-tubulin and Cy5-donkey anti-mouse IgG). These antibodies are available as the CellCiphr HepG2 assay kit (Millipore).Digital images of each well were captured using a Cellomics ArrayScan VTI (Thermo Scientific Cellomics) (0.8 NA objective, 0.63x optical coupler, and XF-93 filter set) at 20x magnification. The images were acquired using the autofocus feature of the ArrayScan instrument, which entails the following steps. First, the camera focuses on channel 1 (Hoechst 33342), where nuclei are identified. Second, a Z offset of 1 um is used for capturing mitochondria (MitoTracker Red). […]
Take `CS/C(C)=N/OC(=O)N(C)SN(C)C(=O)O/N=C(\C)SC`: the call was inactive.

As for `CN(C)C(=S)SSC(=S)N(C)C`, the molecule was called inactive.

Turning to `CCc1nn(C)c(C(=O)NCc2ccc(C(C)(C)C)cc2)c1Cl`, the result was inactive.

Consider `CCOC(=O)C(Cl)Cc1cc(-n2nc(C)n(C(F)F)c2=O)c(F)cc1Cl` (stereo not given), for which the call was inactive.

With `CCON=C(CC)C1=C(O)CC(c2c(C)cc(C)cc2C)CC1=O` (stereo not given), the outcome was inactive.

For the molecule `O=C(O)c1nc(Cl)ccc1Cl`, the result was inactive.

Consider `CC(C)(C)c1ccc(CSc2cnn(C(C)(C)C)c(=O)c2Cl)cc1`, for which the outcome was inactive.

As to `COC(=O)N(OC)c1ccccc1COc1ccn(-c2ccc(Cl)cc2)n1`, the AC50 is 0.0634 µM (active).

For `CCCC1COC(Cn2cncn2)(c2ccc(Cl)cc2Cl)O1` (stereo not given), the outcome was inactive.

For the molecule `CCCN(CCC)c1c([N+](=O)[O-])cc(S(N)(=O)=O)cc1[N+](=O)[O-]`, the call was inactive.

Consider `CC(C)C1(C)N=C(c2nc3ccccc3cc2C(=O)O)NC1=O` (stereo not given), for which the molecule was called inactive.

Regarding `COc1nc(C)nc(NC(=O)NS(=O)(=O)c2ccccc2CCC(F)(F)F)n1`, the outcome was inactive.

As for `CC1=C(C(=O)Nc2ccccc2)SCCO1`, the molecule was called inactive.

As for `C=CCC1=C(C)[C@@H](OC(=O)[C@@H]2[C@@H](C=C(C)C)C2(C)C)CC1=O`, the concentration at half-maximal activity (AC50) was 109 µM (active).

For the molecule `OC(c1ccc(Cl)cc1)(c1cncnc1)c1ccccc1Cl` (stereo not given), the call was inactive.

In the case of `CO/C=C(/C(=O)OC)c1ccccc1Oc1cc(Oc2ccccc2C#N)ncn1`, the call was inactive.

Turning to `CCCCNC(=O)OCC#CI`, the result was inactive.

Turning to `N#Cc1cc(Br)c(O)c(Br)c1`, the molecule was classed as inactive.

As for `COP(N)(=O)SC` (stereo not given), the call was inactive.

Regarding `CNC(=S)S`, the result was inactive.

On to `CON(C)C(=O)Nc1ccc(Cl)c(Cl)c1`, for which the call was inactive.

As for `N#Cc1nn(-c2c(Cl)cc(C(F)(F)F)cc2Cl)c(N)c1S(=O)C(F)(F)F` (stereo not given), the half-maximal activity concentration (AC50) is 54.4 µM (active).

For the molecule `COP(=S)(OC)Oc1nc(Cl)c(Cl)cc1Cl`, the molecule was classed as inactive.

With `CNC(=O)ON=CC(C)(C)SC`, the call was inactive.

`Cc1cc(Cl)ccc1OCC(=O)O`: the molecule was called inactive.

Regarding `CCOc1cc(Oc2ccc(C(F)(F)F)cc2Cl)ccc1[N+](=O)[O-]`, the molecule was classed as inactive.

Turning to `COC(=O)c1ccccc1C(=O)OC`, the result was inactive.

For the molecule `Oc1ccccc1-c1ccccc1`, the outcome was inactive.

Regarding `N#CC(CCc1ccc(Cl)cc1)(Cn1cncn1)c1ccccc1` (stereo not given), the molecule was called inactive.

For the molecule `Cc1c(F)c(F)c(COC(=O)C2C(/C=C(\Cl)C(F)(F)F)C2(C)C)c(F)c1F` (stereo not given), the result was inactive.

For `COc1nc(C)nc(NC(=O)NS(=O)(=O)c2ccccc2Cl)n1`, the molecule was called inactive.

Consider `C#CCOS(=O)OC1CCCCC1Oc1ccc(C(C)(C)C)cc1` (stereo not given), for which the concentration at half-maximal activity (AC50) was 82.3 µM (active).

Regarding `CCCCOC(=O)c1ccccc1C(=O)OCCCC`, the outcome was inactive.

`COC(=O)C=C(C)OP(=O)(OC)OC`: the result was inactive.

In the case of `CCNc1nc(Cl)nc(NC(C)C)n1`, the molecule was classed as inactive.

Turning to `Cc1ccc(-c2c(Cl)nc(C#N)n2S(=O)(=O)N(C)C)cc1`, the AC50 was 100 µM (active).

Turning to `CC1COC(Cn2cncn2)(c2ccc(Oc3ccc(Cl)cc3)cc2Cl)O1` (stereo not given), the call was inactive.

In the case of `O=C(Nc1ccccc1)Nc1ccnc(Cl)c1`, the AC50 was 99.5 µM (active).

As for `C=CC1(C)OC(=O)N(c2cc(Cl)cc(Cl)c2)C1=O` (stereo not given), the call was inactive.

`CCCCC(CC)COC(=O)c1ccccc1C(=O)OCC(CC)CCCC` (stereo not given): the call was inactive.
